Experiment [1] in a line: ATG_CRE_CIS: Attagene CIS-FACTORIAL HepG2 Assay for human cAMP Responsive Element (CRE) binding protein 3 (AID 2282926). The following applies: HepG2 CRE cis-reporter, Attagene multiplexed mRNA; actives raise or lower the signal. The method, boiled down:
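Capillary electrophoresis of 6-FAM-labelled, HpaI-digested PCR products quantified reporter transcripts. These came from HepG2 transiently transfected with cis-element reporters and exposed to test chemicals for 24 hours, with DMSO defining baseline activity.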

The target of experiment [2] is CCAAT/enhancer-binding protein beta (Homo sapiens) (UniProt P17676). As to the kind of experiment: ATG_C_EBP_CIS: Attagene CIS-FACTORIAL HepG2 Assay for human CCAAT/Enhancer Binding Protein (C/EBP) beta (AID 2282927). The following applies: HepG2 Attagene cis-factorial transcription factor reporter; actives raise or lower the signal. In a few lines: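 Following a 24 h incubation with test chemical, transfected HepG2 cells yielded RNA whose reporter transcripts were quantified by RT-PCR and fluorescent capillary electrophoresis, with DMSO serving as baseline for bidirectional fitting.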
Sequence of CCAAT/enhancer-binding protein beta (Homo sapiens) (P17676 whole entry, looked up): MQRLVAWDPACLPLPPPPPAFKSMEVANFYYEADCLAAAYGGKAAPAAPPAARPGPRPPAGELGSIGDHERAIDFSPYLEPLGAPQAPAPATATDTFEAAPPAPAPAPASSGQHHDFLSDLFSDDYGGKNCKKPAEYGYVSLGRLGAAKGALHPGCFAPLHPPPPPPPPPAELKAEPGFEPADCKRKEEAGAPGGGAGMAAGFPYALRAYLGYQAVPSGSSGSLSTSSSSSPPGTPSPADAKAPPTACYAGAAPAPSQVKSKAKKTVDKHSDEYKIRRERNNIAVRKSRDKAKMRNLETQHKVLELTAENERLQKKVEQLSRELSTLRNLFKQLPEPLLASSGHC

Experiment [3] is described as follows: ATG_CMV_CIS: Attagene CIS-FACTORIAL HepG2 Assay for human CMV (Internal Marker) (AID 2282928).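 Note: endpoint acts as a background internal control marker rather than a target.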 The following applies: HepG2 CMV promoter reporter, transcription factor profiling; actives raise or lower the signal. In a few lines:
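Fluorescence intensity of RT-PCR-derived reporter fragments, resolved by capillary electrophoresis, gives the signal. HepG2 liver cells bearing transfected cis-element reporters were treated 24 h; activity in either direction was fit relative to DMSO-treated controls.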

Experiment [4] is described as follows: ATG_DR4_LXR_CIS: Attagene CIS-FACTORIAL HepG2 Assay for human Liver X Receptor (LXR), DR4 submotif (AID 2282929). The following applies: HepG2 Attagene DR4 cis-reporter, mRNA transcription; actives raise or lower the signal. In a few lines: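 Cells were transfected with multiple reporter transcription units, exposed to chemicals for 24 hours, then lysed for RNA. Reporter mRNA induction was measured by RT-PCR with capillary electrophoresis detection and fitted in both directions relative to DMSO.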

Experiment [5] has as its target Aryl hydrocarbon receptor (Homo sapiens) (UniProt P35869). As to the kind of experiment: ATG_Ahr_CIS: Attagene CIS-FACTORIAL HepG2 Assay for human Aryl Hydrocarbon Receptor (Ahr) (AID 2282930). The following applies: HepG2 AhR cis-factorial reporter transcription; actives raise or lower the signal. In a few lines: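 Values derive from bidirectional fitting against DMSO negative control. Underlying signal: cis-element reporter mRNA in transiently transfected HepG2, harvested 24 h post-dose and measured by RT-PCR plus capillary electrophoresis.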

The nature of experiment [6]: ATG_AP_1_CIS: Attagene CIS-FACTORIAL HepG2 Assay for human Activator Protein 1 (AP-1) (AID 2282931). The following applies: HepG2 Attagene cis-factorial AP-1 reporter mRNA; actives raise or lower the signal. The method, boiled down: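 Endogenous transcription-factor activity in human HepG2 liver cells is read through a cis-promoter reporter transcript, sampled 24 h after dosing. Detection uses RT-PCR with capillary electrophoresis; values come from bidirectional fitting relative to DMSO.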

Experiment [7] in a line: ATG_AP_2_CIS: Attagene CIS-FACTORIAL HepG2 Assay for human Activator Protein 2 (AP-2) (AID 2282932). The following applies: HepG2 AP-2 cis-reporter, Attagene transcription factor profiling; actives raise or lower the signal. In a few lines:
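Assay in transfected HepG2 with promoter-regulated reporters, 24 h incubation after dosing. Signal is reporter mRNA fluorescence (RT-PCR, capillary electrophoresis), analysed for both increases and decreases relative to DMSO controls.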

Experiment [8] can be described thus: ATG_BRE_CIS: Attagene CIS-FACTORIAL HepG2 Assay for human Bone Morphogenetic Protein (BMP) Response Element (BRE) (AID 2282933). The following applies: HepG2 BMP response element reporter, Attagene transcription factor profiling; actives raise or lower the signal. The method, boiled down:
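A HepG2 multiplex reporter system measured inducible reporter mRNA 24 h post-dosing. Detection: RT-PCR, 6-FAM primer extension, HpaI digestion, capillary electrophoresis. Activity fitted bidirectionally relative to DMSO.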

Experiment [9] has as its target Retinoic acid receptor alpha (Homo sapiens) (UniProt P10276). Briefly: ATG_DR5_RAR_CIS: Attagene CIS-FACTORIAL HepG2 Assay for human Retinoic Acid Receptor Alpha (RARE), DR5 submotif (AID 2282934). The following applies: HepG2 Attagene cis-factorial RARE DR5 reporter, mRNA; actives raise or lower the signal. The method, boiled down:
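Endpoint fitted in both directions relative to DMSO as negative control. It reflects DR5 cis-element reporter mRNA induction in transiently transfected HepG2 cells, measured 24 h after dosing through RT-PCR and fluorescent capillary electrophoresis.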

Experiment [10] deals with Transcription factor E2F1 (Homo sapiens) (UniProt Q01094). As to the kind of experiment: ATG_E2F_CIS: Attagene CIS-FACTORIAL HepG2 Assay for human E2F Transcription Factor 1 (AID 2282935). The following applies: HepG2 Attagene cis-reporter, E2F reporter RNA transcripts; actives raise or lower the signal. The method, boiled down:
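In this cis-factorial format, endogenous factor activity drives transfected reporters in HepG2; transcripts collected at 24 h are quantified by fluorescence after RT-PCR and capillary separation.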

Activity calls are given as the source filed them. Rule for the calls: active = hit-call score of the fitted dose curve at least 0.9, where 1 is the maximum; inactive = score below 0.9.

The term AC50 denotes the concentration at which the activity in the assay is half-maximal.

Sequence of Retinoic acid receptor alpha (Homo sapiens) (P10276 whole entry, looked up): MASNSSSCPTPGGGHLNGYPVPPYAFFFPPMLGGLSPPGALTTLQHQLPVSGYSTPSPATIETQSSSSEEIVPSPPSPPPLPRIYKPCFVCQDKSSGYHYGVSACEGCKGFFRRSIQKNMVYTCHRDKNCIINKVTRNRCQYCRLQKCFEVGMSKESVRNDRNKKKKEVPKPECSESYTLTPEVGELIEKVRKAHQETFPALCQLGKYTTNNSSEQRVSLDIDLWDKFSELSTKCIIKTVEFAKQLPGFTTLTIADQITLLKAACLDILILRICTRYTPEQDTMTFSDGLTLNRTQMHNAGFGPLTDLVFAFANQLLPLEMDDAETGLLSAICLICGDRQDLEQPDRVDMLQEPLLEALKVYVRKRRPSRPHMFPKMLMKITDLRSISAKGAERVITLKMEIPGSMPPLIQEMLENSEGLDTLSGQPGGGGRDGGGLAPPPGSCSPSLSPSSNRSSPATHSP
Sequence of Transcription factor E2F1 (Homo sapiens) (Q01094 whole entry, looked up): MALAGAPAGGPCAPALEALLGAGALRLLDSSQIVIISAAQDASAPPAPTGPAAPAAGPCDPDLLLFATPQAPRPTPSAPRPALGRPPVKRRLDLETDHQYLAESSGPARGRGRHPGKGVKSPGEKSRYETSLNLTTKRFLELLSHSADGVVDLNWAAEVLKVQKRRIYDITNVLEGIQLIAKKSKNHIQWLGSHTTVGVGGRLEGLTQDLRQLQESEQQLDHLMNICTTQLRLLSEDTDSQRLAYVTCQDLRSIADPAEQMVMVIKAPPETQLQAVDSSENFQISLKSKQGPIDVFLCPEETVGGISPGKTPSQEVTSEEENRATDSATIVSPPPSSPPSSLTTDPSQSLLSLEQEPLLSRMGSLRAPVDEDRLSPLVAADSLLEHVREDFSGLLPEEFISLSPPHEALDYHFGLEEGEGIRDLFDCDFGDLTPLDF
Sequence of Aryl hydrocarbon receptor (Homo sapiens) (P35869 whole entry, looked up): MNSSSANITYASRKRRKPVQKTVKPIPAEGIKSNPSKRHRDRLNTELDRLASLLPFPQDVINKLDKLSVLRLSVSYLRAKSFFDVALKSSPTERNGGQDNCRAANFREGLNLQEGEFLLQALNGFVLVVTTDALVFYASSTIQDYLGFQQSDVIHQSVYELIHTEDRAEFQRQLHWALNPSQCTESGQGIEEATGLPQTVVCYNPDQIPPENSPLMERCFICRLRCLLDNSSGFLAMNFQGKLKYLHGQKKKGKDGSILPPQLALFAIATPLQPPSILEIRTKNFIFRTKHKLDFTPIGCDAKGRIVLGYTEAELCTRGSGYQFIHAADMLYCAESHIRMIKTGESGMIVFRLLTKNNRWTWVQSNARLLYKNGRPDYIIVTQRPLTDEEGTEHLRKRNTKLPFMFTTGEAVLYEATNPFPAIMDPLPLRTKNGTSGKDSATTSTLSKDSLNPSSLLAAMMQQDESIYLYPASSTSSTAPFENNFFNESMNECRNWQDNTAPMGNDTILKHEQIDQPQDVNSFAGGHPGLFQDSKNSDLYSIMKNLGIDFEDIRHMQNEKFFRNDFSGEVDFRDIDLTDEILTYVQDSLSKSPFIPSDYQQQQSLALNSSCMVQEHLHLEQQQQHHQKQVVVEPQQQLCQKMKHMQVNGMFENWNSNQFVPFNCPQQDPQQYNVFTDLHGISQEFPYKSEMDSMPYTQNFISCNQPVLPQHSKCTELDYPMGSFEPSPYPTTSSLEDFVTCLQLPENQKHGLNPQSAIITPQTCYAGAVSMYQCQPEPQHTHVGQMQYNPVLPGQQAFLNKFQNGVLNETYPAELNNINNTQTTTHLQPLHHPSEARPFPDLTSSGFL

For the molecule `CCC(C)c1cc([N+](=O)[O-])cc([N+](=O)[O-])c1OC(=O)OC(C)C` (stereo not given), the result in experiment [1], in [3], in experiment [4], in experiment [5], in [9] and in experiment [10] was inactive. The AC50 in [2] was 49.1 µM (active); in experiment [6], 25.8 µM (active); in [7] it was 39.7 µM (active); in [8] it was 100 µM (active).

For the molecule `CC1=NN(c2ccc(S(=O)(=O)O)cc2)C(=O)C1`, the molecule was classed as inactive in [1], in experiment [2], in [3], in [4], in experiment [5] and in [6]. The result in experiment [7], in experiment [8], in experiment [9] and in experiment [10] was inactive.

Take `CCCC(=O)OCCc1ccccc1`: the outcome in experiment [1], in experiment [2], in experiment [3], in experiment [4], in experiment [5] and in experiment [6] was inactive. Also, the call in [7], in [8], in experiment [9] and in experiment [10] was inactive.

With `CCCCC(CC)C(=O)OC(C)C` (stereo not given), the result in experiment [1], in experiment [2], in [3], in [4], in [5] and in experiment [6] was inactive. For the same molecule, the call in experiment [7], in experiment [8], in experiment [9] and in experiment [10] was inactive.

In the case of `CCCCCCCCc1ccc(S(=O)(=O)O)cc1`, the AC50 in experiment [1] is 19.7 µM (active); in experiment [4], 42.1 µM (active); in experiment [10] it was 155 µM (active). The result in experiment [2], in experiment [3], in experiment [5], in experiment [6], in [7] and in [8] was inactive. In addition, the molecule was classed as inactive in experiment [9].

Regarding `Nc1ccc2cc(S(=O)(=O)O)cc(O)c2c1N=Nc1ccccc1C(F)(F)F`, the call in experiment [1], in [2], in [3], in experiment [4], in experiment [6] and in experiment [7] was inactive. Also, the result in experiment [8], in experiment [9] and in [10] was inactive. Moreover, the AC50 in experiment [5] was 12.6 µM (active).

For `O=C(O)CCCCCCCCCCCC(=O)O`, the result in [1], in experiment [2], in [3], in experiment [4], in [5] and in [6] was inactive. Besides, the result in [7], in [8], in [9] and in [10] was inactive.

As to `CCCCC1CCC(O)CC1` (stereo not given), the outcome in [1], in experiment [2], in experiment [3], in experiment [4], in experiment [5] and in [6] was inactive. Moreover, the call in experiment [7], in [8], in experiment [9] and in experiment [10] was inactive.

Consider `CCN(CCN)c1cccc(C)c1`, for which the molecule was classed as inactive in [1], in experiment [2], in [3], in [4], in experiment [6] and in experiment [7]. Further, the molecule was called inactive in experiment [8], in experiment [9] and in experiment [10]. Moreover, the AC50 in experiment [5] is 50 µM (active).

In the case of `COC(=O)Nc1ccc(Cl)c(Cl)c1`, the call in experiment [1], in [2], in experiment [7], in experiment [8], in experiment [9] and in [10] was inactive. Further, the AC50 in experiment [3] is 24 µM (active); in [4], 26.2 µM (active); in experiment [5], 55.7 µM (active); in experiment [6], 172 µM (active).

As for `COc1ccc(CCC(C)=O)cc1`, the molecule was called inactive in [1], in experiment [2], in experiment [3], in [4], in [5] and in experiment [6]. Also, the molecule was called inactive in experiment [7], in experiment [8], in [9] and in experiment [10].

On to `c1ccc2[nH]cnc2c1`, for which the result in experiment [1], in experiment [2], in experiment [3], in experiment [4], in experiment [5] and in experiment [6] was inactive. Moreover, the outcome in experiment [7], in [8], in experiment [9] and in [10] was inactive.

For `CC[N+](C)(CC)CC`, the result in [1], in [2], in [3], in experiment [4], in experiment [5] and in experiment [6] was inactive. The outcome in [7], in [8], in experiment [9] and in [10] was inactive.

For `Cc1cccc(Nc2ccccc2)c1`, the result in experiment [1], in experiment [2], in experiment [3], in experiment [5], in experiment [7] and in experiment [8] was inactive. Moreover, the result in experiment [9] and in [10] was inactive. Further, the figures for the concentration at half-maximal activity (AC50) in [4] and in experiment [6] were 67.5 µM (active) and 139 µM (active), respectively.

As for `CCCC(O)C(O)CO` (stereo not given), the call in experiment [1], in experiment [2], in experiment [3], in [4], in experiment [6] and in experiment [7] was inactive. The molecule was classed as inactive in [8], in experiment [9] and in [10]. In addition, the AC50 in experiment [5] was 0.16 µM (active).

Take `CS(=O)(=O)OCCCCOS(C)(=O)=O`: the molecule was called inactive in experiment [1], in experiment [2], in [3], in experiment [4], in [6] and in [7]. Also, the call in [8], in [9] and in [10] was inactive. Moreover, the half-maximal activity concentration (AC50) in [5] was 63.6 µM (active).

With `C=CC(=O)OCCC#N`, the molecule was classed as inactive in [1], in [2], in experiment [5], in [6], in [9] and in experiment [10]. Further, the half-maximal activity concentration (AC50) was 100 µM (active) in [3], 40.5 µM (active) in [4], 21.6 µM (active) in experiment [7] and 26.7 µM (active) in [8].

As for `CCC1(C)NC(=O)NC1=O` (stereo not given), the molecule was classed as inactive in [1], in experiment [2], in experiment [3], in experiment [4], in experiment [5] and in experiment [6]. The outcome in experiment [7], in [8], in experiment [9] and in experiment [10] was inactive.

Consider `C=CCCC(=O)/C=C/C1C(C)=CCCC1(C)C` (stereo not given), for which the call in experiment [1], in experiment [2], in experiment [7], in experiment [8], in experiment [9] and in [10] was inactive. For the same molecule, the AC50 in [3] is 140 µM (active); in [4], 175 µM (active); in [5] it was 53.2 µM (active); in experiment [6] it was 121 µM (active).

The values are drawn from PubChem BioAssay (EPA / NIEHS).
